Where “and” joins values, the source holds several entries; their conditions need not be identical. Equal values may be shown once. Records with an inconclusive call do not appear. Where a structure was tested more than once in an assay, its records may differ in their call. Calls of active or inactive are those of the source. Unless noted, the call rests on the fitted dose curve; in most records, active means well fitted curve in either direction with a large enough effect (not every such curve was filed as active); inconclusive means small, poorly fitted or top-dose-only effect, or another doubt; inactive means flat fitted curve, though single readings scatter.
What was measured:
[1] = AP1 Signaling Pathway (AID 357); conditions: ME-180 AP-1-bla reporter, EGF-induced, beta-lactamase ratio, 5 h;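 further: ME-180 reporter cells stimulated with EGF at its EC50 level; on the % scale 0 is the no-effect control and ±100 the full control effect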
Procedure, shortened: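 Modulation of EGF-driven AP-1 transcription was assessed with a beta-lactamase reporter in ME-180 cells. Compound and EC50 EGF were co-incubated 5 hours at 37 °C before 2.5-hour CCF4 loading at room temperature and dual-emission reading.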

[2] = target: Cytochrome P450 1A2 (Homo sapiens) (UniProt P05177); assay: p450-cyp1a2 (AID 410; calls by dose curve; further: potency means the concentration at half of the fitted maximal effect;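 on activity change, negative = inhibition: -100% = full effect of reference inhibitor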); conditions: recombinant CYP1A2, luciferin-ME demethylation, luminescence; series mostly up to 57 µM
Chain of Cytochrome P450 1A2 (Homo sapiens) (P05177 whole entry, looked up): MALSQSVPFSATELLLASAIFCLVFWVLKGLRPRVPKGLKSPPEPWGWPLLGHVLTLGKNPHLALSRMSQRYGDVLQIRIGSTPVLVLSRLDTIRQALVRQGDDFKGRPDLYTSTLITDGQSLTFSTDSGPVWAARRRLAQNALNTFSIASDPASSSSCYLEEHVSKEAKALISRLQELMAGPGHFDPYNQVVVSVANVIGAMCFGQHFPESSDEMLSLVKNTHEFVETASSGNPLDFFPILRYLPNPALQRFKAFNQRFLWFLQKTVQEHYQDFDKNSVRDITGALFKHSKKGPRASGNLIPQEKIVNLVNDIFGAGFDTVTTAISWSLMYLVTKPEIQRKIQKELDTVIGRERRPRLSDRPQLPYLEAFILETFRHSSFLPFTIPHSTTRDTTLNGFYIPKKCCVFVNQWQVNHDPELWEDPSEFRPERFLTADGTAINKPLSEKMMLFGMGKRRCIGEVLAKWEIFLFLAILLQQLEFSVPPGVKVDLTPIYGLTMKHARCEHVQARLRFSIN
Procedure, shortened: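 Read-out is luminescence from luciferin produced by CYP1A2 demethylation of Luciferin-ME (100uM, at Km). Detection reagent stopped the 60 min NADPH-dependent reaction; signals were normalized to 57 uM furafylline.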

[3] = NFAT Signaling Pathway (AID 444); conditions: Jurkat NFAT-bla M1, carbachol, beta-lactamase ratio, 5 h; at 38 µM (top of the series) unless noted;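 further: carbachol stimulus at about its EC50 of 1 µM final; on the % scale 0 is the no-effect control and ±100 the full control effect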
Procedure, shortened: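 Jurkat cells carrying an NFAT-driven β-lactamase reporter and co-transfected muscarinic M1 receptor were treated with compound plus carbachol (1 uM final, an EC50 level) for 5 h at 37 °C. CCF4 loading followed for 1 h at RT; 460/530 nm ratio gave %activity.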

[4] = Stat Signaling Pathway (AID 446); conditions: ME-180 (cervical carcinoma) SIE beta-lactamase reporter, IL-6 stimulated, 5 h;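 further: ME-180 cervical cancer cells given 40 pM IL-6 alongside compound; SIE-controlled beta-lactamase reporter measured as 460/530 nm FRET emission ratio; on the % scale 0 is the no-effect control and ±100 the full control effect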
Procedure, shortened: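 Overnight-plated ME-180 cells bearing a STAT Inducible Element beta-lactamase reporter; 5 h co-exposure to compound and 40 pM IL-6; values normalized to 300 pM IL-6 and 125 nM JAK inhibitor controls.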

[5] = target: Glucocorticoid receptor (Homo sapiens) (UniProt P04150); assay: GR-GFP Redistribution (AID 450;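 active means compounds whose dose series gives a full or clear partial fitted curve of increased nuclear translocation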; further: potency means the concentration at half of the fitted maximal effect); conditions: U2OS GR-GFP nuclear translocation, laser cytometry, 2 h
Chain of Glucocorticoid receptor (Homo sapiens) (P04150 whole entry, looked up, the tested form may be a part): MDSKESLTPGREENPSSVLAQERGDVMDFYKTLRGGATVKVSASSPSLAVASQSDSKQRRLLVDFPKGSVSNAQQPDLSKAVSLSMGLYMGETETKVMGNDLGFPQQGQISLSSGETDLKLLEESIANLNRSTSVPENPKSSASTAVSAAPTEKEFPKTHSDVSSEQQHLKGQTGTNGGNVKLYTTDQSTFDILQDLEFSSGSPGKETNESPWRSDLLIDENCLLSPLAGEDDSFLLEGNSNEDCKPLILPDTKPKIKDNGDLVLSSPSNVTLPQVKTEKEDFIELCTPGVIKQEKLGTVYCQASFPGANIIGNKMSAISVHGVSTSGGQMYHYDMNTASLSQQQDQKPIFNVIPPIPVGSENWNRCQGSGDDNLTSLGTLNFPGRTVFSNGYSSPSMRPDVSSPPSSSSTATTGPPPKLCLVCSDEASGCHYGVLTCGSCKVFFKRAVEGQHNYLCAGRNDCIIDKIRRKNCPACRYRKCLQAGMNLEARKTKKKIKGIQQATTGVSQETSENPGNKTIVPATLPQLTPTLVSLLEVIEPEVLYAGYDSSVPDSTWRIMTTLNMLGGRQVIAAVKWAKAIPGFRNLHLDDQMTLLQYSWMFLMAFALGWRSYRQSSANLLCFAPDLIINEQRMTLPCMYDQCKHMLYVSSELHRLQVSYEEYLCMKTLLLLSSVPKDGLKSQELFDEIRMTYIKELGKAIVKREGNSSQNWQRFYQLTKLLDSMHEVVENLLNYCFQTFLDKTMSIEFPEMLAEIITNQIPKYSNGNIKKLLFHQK

[6] = target: Mitogen-activated protein kinase 10 (Mus musculus) (UniProt Q61831); assay: JNK3 AlphaScreen Assay (AID 530); conditions: JNK3 lysate, c-Jun phosphorylation; series mostly up to 57.1 µM;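 further: kinase came from lysate of stimulated human HepG2 cells; signal reports phosphorylation of biotinylated GST-cJun 1-79 at Ser73 with 10 µM ATP; on the % scale 0 is the no-effect control and ±100 the full control effect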
Procedure, shortened: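 Biotinylated GST-cJun(1-79) served as substrate for JNK3 in HepG2 lysates stimulated with IL-1beta and TNF-alpha. ATP was 10 uM final, pH 7.6. Ser73 phosphorylation was quantified by AlphaScreen (680 nm excitation).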

[7] = target: Glucocorticoid receptor (Homo sapiens) (UniProt P04150); assay: GR-EFC Redistribution (AID 451; calls by dose curve; further: potency means the concentration at half of the fitted maximal effect); conditions: CHO-K1 GR-EFC translocation, beta-gal luminescence, 2 h
Procedure, shortened: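 CHO-K1 cells stably expressing nuclear-localized β-gal enzyme acceptor and GR fused C-terminally to the enzyme donor fragment; ligand-driven nuclear translocation restores β-gal by complementation. Compounds titrated up to 46 uM final, 2 h at 37 °C; luminescence read.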

[8] = target: Lysosomal acid glucosylceramidase (Homo sapiens) (UniProt P04062); assay: Glucocerebrosidase-p2 (AID 348; in the data active means potency below about 10 µM; further: potency means the concentration at half of the fitted maximal effect); conditions: purified GBA, blue fluorogenic substrate, 40 min
Chain of Lysosomal acid glucosylceramidase (Homo sapiens) (P04062 whole entry, looked up): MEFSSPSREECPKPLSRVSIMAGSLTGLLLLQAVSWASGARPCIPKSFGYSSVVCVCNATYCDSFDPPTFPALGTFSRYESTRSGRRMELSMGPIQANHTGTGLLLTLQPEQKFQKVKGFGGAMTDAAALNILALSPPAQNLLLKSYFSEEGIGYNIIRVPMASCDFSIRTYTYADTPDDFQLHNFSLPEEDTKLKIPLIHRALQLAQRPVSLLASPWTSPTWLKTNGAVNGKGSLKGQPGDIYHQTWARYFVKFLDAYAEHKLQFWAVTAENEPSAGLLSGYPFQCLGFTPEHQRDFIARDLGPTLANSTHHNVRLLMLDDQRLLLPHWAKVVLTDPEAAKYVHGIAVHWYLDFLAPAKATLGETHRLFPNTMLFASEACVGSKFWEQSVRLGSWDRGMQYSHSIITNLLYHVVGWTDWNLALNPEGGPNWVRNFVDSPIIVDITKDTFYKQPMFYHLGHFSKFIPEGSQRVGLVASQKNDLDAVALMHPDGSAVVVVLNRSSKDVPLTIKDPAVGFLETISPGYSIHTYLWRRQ
Procedure, shortened: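 Normal human glucocerebrosidase (0.2 nM) with blue fluorogenic substrate (80 uM final) in citrate/phosphate pH 5.9 with 10mM sodium taurocholate, 0.01% tween-20; 40 min RT, NaOH/glycine stop; fluorescence Ex 365/Em 440; AC50 from a titration from 0.6 nM upwards.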

[9] = Cell Viability - BJ (AID 421; calls by dose curve;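 further: potency means the concentration at half of the fitted maximal effect; cells exposed to compound for 40 hours at 37 °C before readout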); conditions: BJ fibroblast viability, qHTS
Procedure, shortened: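 Quantitative HTS: ATP depletion in BJ cells after 40 hr compound exposure in complete culture medium, detected with CellTiter-Glo; AC50 from standard Hill fits.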

[10] = Cell Viability - Jurkat (AID 426;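 active means dose-dependent loss of cell ATP signal giving a full or clear fitted curve, ranked by lower potency value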;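 further: potency means the concentration at half of the fitted maximal effect; cells exposed to compound for 40 hours at 37 °C before ATP read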); conditions: qHTS
Procedure, shortened: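 Cytotoxicity was scored as loss of cellular ATP, measured by luciferase-based luminescence, in Jurkat clone E6-1 cells after 40 h compound treatment; tamoxifen and doxorubicin served as positive controls.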

[11] = Cell Viability - Hek293 (AID 427;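 active means compounds whose dose-response curve shows a full or clear partial loss of cell viability, called from curve shape rather than a numeric limit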;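 further: potency means the concentration at half of the fitted maximal effect; cells exposed to compound for 40 hours at 37 °C before reading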); conditions: qHTS
Procedure, shortened: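 AC50 values derive from Hill-modelled concentration-response of ATP-based luminescence, normalized between DMSO-only and 100 uM tamoxifen controls. Cells were exposed in complete culture medium for 40 hr at 37 °C before detection.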

[12] = Cell Viability - HepG2 (AID 433; calls by dose curve;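 further: potency means the concentration at half of the fitted maximal effect; potency for ATP loss meaning cytotoxicity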); conditions: qHTS
Procedure, shortened: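 Read-out is luciferase-based quantitation of cellular ATP as a measure of viable HepG2 cells after 40 h treatment at 37 °C. Signal decrease is scaled between DMSO-only and 100 uM tamoxifen controls, with AC50 fitted by the Hill equation.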

[13] = Cell Viability - MRC5 (AID 434; calls by dose curve;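 further: potency means the concentration at half of the fitted maximal effect; cells exposed to compound for 40 hours at 37 °C; potency reflects cytotoxicity seen as loss of intracellular ATP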); conditions: MRC5 lung fibroblast viability, qHTS
Procedure, shortened: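 Decrease in intracellular ATP, quantified by luciferase light output, reflects compound toxicity toward MRC5 cells exposed for 40 hr in complete culture medium. Concentration-response curves, scaled between DMSO and 100 uM tamoxifen, gave AC50 values.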

[14] = Cell Viability - SK-N-SH (AID 435; calls by dose curve;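 further: potency means the concentration at half of the fitted maximal effect; compound exposure lasted 40 h at 37 °C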); conditions: SK-N-SH neuroblastoma cell viability qHTS
Procedure, shortened: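 Luminescent ATP signal served as the viability read-out after 40 hours of compound treatment of human neuroblastoma SK-N-SH cells. Concentration-response data, scaled between DMSO and 100 uM tamoxifen, gave AC50 values by standard Hill modeling.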

[15] = Cell Viability - N2a (AID 540; active means well fitted curve in the direction sought with a large enough effect; an effect the other way counts as inactive or inconclusive;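 further: potency means the concentration at half of the fitted maximal effect; cells exposed to compound for 40 h at 37 °C; nearly all actives have a fitted effect of over 45% in size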); conditions: N2a mouse neuroblastoma cell viability; activity change, negative = cytotoxicity: at 92.2 µM (top of the series)
Procedure, shortened: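 In this qHTS cytotoxicity screen, ATP-dependent luciferase luminescence reports viable N2a cells after a 40 hr compound exposure in complete culture medium. Potencies are AC50 values from standard Hill equation fits.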

[16] = Cell Viability - NIH 3T3 (AID 541; active means well fitted curve in the direction sought with a large enough effect; an effect the other way counts as inactive or inconclusive; further: potency means the concentration at half of the fitted maximal effect; nearly all actives have a fitted effect of over 25% in size); conditions: NIH 3T3 cell viability, qHTS; activity change, negative = cytotoxicity: at 92.2 µM (top of the series)
Procedure, shortened: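 In this cytotoxicity screen, acute toxicity is scored as an ATP drop measured by CellTiter-Glo in NIH 3T3 fibroblasts following a 40 hr, 37 °C incubation with compound.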

[17] = Cell Viability - HUV-EC-C (AID 542; active means well fitted curve in the direction sought with a large enough effect; an effect the other way counts as inactive or inconclusive; further: potency means the concentration at half of the fitted maximal effect; nearly all actives have a fitted effect of over 35% in size); conditions: HUV-EC-C endothelial cell viability, qHTS; series mostly up to 92.2 µM
Procedure, shortened: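 Concentration-dependent ATP loss in HUV-EC-C cells is the measure. Exposure lasts 40 hr at 37 °C; luminescence follows CellTiter-Glo addition, and Hill fits give AC50.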

[18] = Cell Viability - H-4-II-E (AID 543; active means well fitted curve in the direction sought with a large enough effect; an effect the other way counts as inactive or inconclusive; further: potency means the concentration at half of the fitted maximal effect; nearly all actives have a fitted effect of over 35% in size); conditions: H-4-II-E rat hepatoma viability; series mostly up to 92.2 µM
Procedure, shortened: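 AC50 from Hill-modelled qHTS concentration-response curves. H-4-II-E rat hepatoma cells in complete medium, 40 hr exposure at 37 °C, viability by CellTiter-Glo ATP luminescence.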

[19] = Cell Viability - SH-SY5Y (AID 544; active means well fitted curve in the direction sought with a large enough effect; an effect the other way counts as inactive or inconclusive; further: potency means the concentration at half of the fitted maximal effect; nearly all actives have a fitted effect of over 55% in size); conditions: SH-SY5Y neuroblastoma cell viability; viability change, negative = cytotoxic: at 92.2 µM (top of the series)
Procedure, shortened: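 Quantitative HTS in SH-SY5Y neuroblastoma cells, 40 hr treatment at 37 °C, ATP content by luciferase luminescence; AC50 from Hill fits.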

[20] = Cell Viability - Renal Proximal Tubule (AID 545; active means well fitted curve in the direction sought with a large enough effect; an effect the other way counts as inactive or inconclusive;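 further: 0% = DMSO only and -100% = 100 µM tamoxifen; nearly all actives have a fitted effect of over 40% in size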); conditions: renal proximal tubule cells viability, primary cells of rat origin; activity change, negative = cytotoxicity: at 91.7 µM (top of the series)
Procedure, shortened: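 Luminescent ATP signal (CellTiter-Glo) served as the viability read-out after 40 hr compound exposure of freshly isolated rat proximal tubule cells at 37 °C. Concentration-dependent ATP loss was fitted with the Hill equation to give AC50.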

## COC(=O)c1c(C)[nH]c(C)c1C(=O)c1ccccc1Cc1ccccc1
[1]; at 38 µM (top of the series)
  activity change, negative = inhibition: -27.5% (inactive)
[2]
  Potency: 1.26 µM (active) and 251 nM (active)
[3]
  activity change, negative = inhibition: 4.44% (inactive)
[4]; at 38 µM (top of the series)
  activity, negative = inhibition: -23% (inactive)
[5]
  Potency: > 46 µM (inactive)
[6]
  Potency: inactive

## CC(C)(C=O)Cc1cc(C(C)(C)C)c(O)c(C(C)(C)C)c1
[1]; at 38 µM (top of the series)
  activity change, negative = inhibition: 5.89% (inactive)
[2]
  Potency: 25.1 µM (active)
[3]
  activity change, negative = inhibition: -17.5% (inactive)
[4]; at 38 µM (top of the series)
  activity, negative = inhibition: -12.1% (inactive)
[5]
  Potency: > 46 µM (inactive)
[7]
  Potency: > 46 µM (inactive)
[6]
  Potency: inactive

## c1cnc2c(c1)ccc1cccnc12
[8]
  Potency: > 11.4 µM (inactive)
[1]; at 7.69 µM (top of the series)
  activity change, negative = inhibition: -13.2% (inactive)
[1]; at 38 µM (top of the series)
  activity change, negative = inhibition: 0.206% (inactive)
[2]
  Potency: 3.98 µM (active) and 2 µM (active)
[9]
  Potency: > 92 µM (inactive)
[10]
  Potency: 8.24 µM (active)
[11]
  Potency: 2.4 µM (active)
[12]
  Potency: 4.55 µM (active)
[13]
  Potency: > 92 µM (inactive)
[14]
  Potency: 3.86 µM (active)
[4]; at 38 µM (top of the series)
  activity, negative = inhibition: -9.47% (inactive)
[5]
  Potency: > 46 µM (inactive)
[6]
  Potency: inactive
[15]
  Potency: 3.98 µM (active)
[16]
  Potency: 2.51 µM (active)
[17]
  Potency: 12.6 µM (active)
[18]
  Potency: 2.51 µM (active)
[19]
  Potency: 5.01 µM (active)
[20]
  activity change, negative = cytotoxicity: -87.9% (active)

## Nc1cc(-c2ccncc2)c[nH]c1=O
[1]; at 17.2 µM (top of the series)
  activity change, negative = inhibition: -9.46% (inactive)
[2]
  Potency: 15.8 µM (active)
[3]
  activity change, negative = inhibition: -1.83% [at 17.2 µM] (inactive)
[4]; at 17.2 µM (top of the series)
  activity, negative = inhibition: -17.5% (inactive)
[5]
  Potency: > 20.6 µM (inactive)
[6]
  Potency: inactive

## O=C1C(SCCO)=C(SCCO)C(=O)c2ccccc21
[1]; at 38 µM (top of the series)
  activity change, negative = inhibition: -104% (active)
[2]
  Potency: 12.6 µM (active) and 631 nM (active)
[3]
  activity change, negative = inhibition: -94.5% (active)
[4]; at 38 µM (top of the series)
  activity, negative = inhibition: 134% (active)
[5]
  Potency: > 46 µM (inactive)
[6]
  Potency: inactive

## N[C@H](CCCP(=O)(O)O)C(=O)O
[1]; at 38 µM (top of the series)
  activity change, negative = inhibition: -8.4% (inactive)
[2]
  Potency: inactive and 31.6 µM (active) and 25.1 µM (active)
[3]
  activity change, negative = inhibition: -6.29% (inactive)
[4]; at 38 µM (top of the series)
  activity, negative = inhibition: 14.7% (inactive)
[5]
  Potency: > 46 µM (inactive)
[6]
  Potency: inactive

## c1ccc(-c2ccccn2)nc1
[1]; at 38 µM (top of the series)
  activity change, negative = inhibition: 11.7% (inactive)
[2]
  Potency: 25.1 µM (active)
[3]
  activity change, negative = inhibition: -2.98% (inactive)
[4]; at 38 µM (top of the series)
  activity, negative = inhibition: 6.11% (inactive)
[5]
  Potency: > 46 µM (inactive)
[7]
  Potency: > 46 µM (inactive)
[6]
  Potency: inactive

## O=C(O)c1ccccc1Nc1cccc(C(F)(F)F)c1
[1]; at 17.2 µM (top of the series)
  activity change, negative = inhibition: -4.38% (inactive) and -13.2% (inactive)
[2]
  Potency: 3.98 µM (active)
[3]
  activity change, negative = inhibition: -44% [at 17.2 µM] (inactive)
[4]; at 17.2 µM (top of the series)
  activity, negative = inhibition: -14.4% (inactive) and -17.3% (inactive)
[5]
  Potency: > 20.6 µM (inactive)
[7]
  Potency: > 20.6 µM (inactive)
[6]
  Potency: inactive

— PubChem BioAssay (NCATS)
